# Experimental data published in PubChem BioAssay (EPA / NIEHS).
# Activity calls are given as the source filed them. The calls were made as follows: active = hit-call score of the fitted dose curve at least 0.9, where 1 is the maximum; inactive = score below 0.9.
# Read-out: Forkhead box O3 (FOXO3), FOXO3 (gene 2309)
# Assay: LTEA_HepaRG_FOXO3: Life Technologies and Expression Analysis (LTEA) Assay for Forkhead box O3 (FOXO3) using HepaRG (AID 2283459)
# Conditions: mRNA level, 48 h; actives raise or lower the signal
# Method: LTEA_HepaRG is a cell based, multiplexed-readout assay that uses HepaRG, a human liver cell line, with measurements taken at 48 hours after chemical dosing on a 96-well plate.LTEA_HepaRG_FOXO3 is one of 102 assay component(s) measured in the LTEA HepaRG cell culture assay. It is a marker of Cell proliferation, survival, death.Data from the assay component LTEA_HepaRG_FOXO3 was analyzed into 1 endpoint. This assay endpoint, LTEA_HepaRG_FOXO3, was analyzed with bidirectional fitting relative to DMSO as the negative control and baseline of activity. Using a type of inducible reporter, measures of mRNA induction for gain or loss-of-signal activity can be used to understand regulation of transcription factor activity. To generalize the intended target to other relatable targets, this assay endpoint is annotated to the dna binding intended target family, where the subfamily is forkhead box protein.
# A total of 1060 chemcials from the ToxCast library were tested in eight-point concentration-response experiments. Cell culture and cytotoxicity assays were conducted at Thermo Fisher Scientific's Custom Services facility (Madison, WI). A single lot of human HepaRG cells (Thermo Fisher Scientific, Frederick, MD) was used for the cell culture experiments. 96-well format collagen type I coated plates of human HepaRG cells were prepared using established methods. Briefly, cryopreserved HepaRG cells were thawed, plated at a density of approximately 100,000 cells/well in HepaRG Thaw, Plate, and General Purpose media (HPRG770, Thermo Fisher Scientific), and incubated for 48 hours. 0.5% DMSO was selected as vehicle control to balance the requisite need of DMSO in HepaRG cultures to maintain differentiation (for example, baseline metabolism, proportions of hepatocytes vs. cholangiocytes), while enabling further hepatic receptor pathway activation (for example, PXR and CAR) in response to chemical exposure. 48 hours after plating, the culture medium was replaced with HepaRG Serum-Free Incudtion Media. Cells were exposed to each test chemical in duplicate and maintained in CO2 incubators for another 48 hours. Chemical plates were thawed to room temperature and 200x concentrations of treatment groups were prepared. 8-point conentration-reponse curves were made with the highest exposure at 100 uM, followed by half-log dilutions, all in 0.5% DMSO. Each test plate contained variouse controls, induction positive controls (1mM phenobarbital), cytotoxicity positive controls ([…] aflatoxin B1), vehicle controls (0.5% DMSO), and total lysis controls (0.5% DMSO). Cell morphology images were taken using an Essen IncuCyte FLR automated microscope, with six 96-well plates imaged in about 24 minutes. Images were captured and exported and JPEG files. Spent culture media was transfered to black-well plates for the LDH assay, and remaining media was sorted at -80 C for later use. Cells were treated with RLT buffer and frozen until shipped for gene expression analysis. Total RNA was isolated from the cell suspension in 75 uL of Buffer RLT (Qiagen, Germantown, MD 20874) by Quintiles/Expression Analysis (Durham, NC) using a custom isolation procedure. Total RNA from each plate well was transferred to a preamplification plate. Fluidigm's 96.96 Dynamic ArrayTM (Fluidigm, Amsterdam, the Netherlands) technology was used for gene expression analyses by quantitative reverse transcription polymerase chain reaction (qRT-PCR, performed by Quintiles/Expression Analysis, Durham, NC)89. Standard TaqManTM Assays (Applied Biosystems/ThermoFisher Scientific, Foster City, CA) were used to assess the expression of 93 genes selected based on their selectivity and sensitivity to important hepatic receptors known to be modulated by environmental chemicals; importance in human hepatocyte functionality; and hepatotoxicity. […]
Compound,outcome,AC50
CN(C)C(=S)S,inactive,–
Oc1c(Cl)cc(Cl)cc1Cl,inactive,–
Cc1cc(C)cc(C)c1,inactive,–
Clc1cccc(Cl)c1,inactive,–
N#Cc1cccnc1,inactive,–
CC(C)O.CC(C)O.OCCN(CCO)CCO.OCCN(CCO)CCO.[Ti],inactive,–
CC(C)(C)c1ccccc1O,inactive,–
Clc1cccc(Cl)c1Cl,inactive,–
O=C(O)C1(c2ccc3c(c2)OC[C@H](Cc2ccc(-c4ccccc4)cc2)[C@H]3O)CCCC1,inactive,–
OCCN(CCO)CCO,inactive,–
CCCCCCCCCCCCc1cccc(S(=O)(=O)O)c1,–,45 µM (active)
O=C(N[C@H]1CN2CCC1CC2)c1ccc2c(c1)OCCO2,inactive,–
COc1ccccc1N,inactive,–
